# Screens: PubChem BioAssay, National Center for Advancing Translational Sciences (NCATS)
# In the library only some 22% were active in any assay of this set; here they are far more common.
# CHX counter – counter-screen hit for Shiga toxin inhibitors, cycloheximide; cell reporter, cycloheximide protein synthesis inhibition counterscreen; AID 2314; 300,000 compounds, 12% hits; max response, %; in the data active = max response mostly above about 13%, no sharp cut-off; inactive = mostly below about 14%; note: read at 38.3 µM for the half of the compounds with a filed dose; 0% is about no effect
# LmPK inhibitor – blocks Leishmania mexicana pyruvate kinase activity. Q27686. purified LmPK, Kinase-Glo ATP luminescence, 1 h. Potency, µM (top dose mostly 57.5 µM), for inactives: at the highest dose activity change, negative = inhibition, hits mostly inhibitors. 290,000 compounds, 0.37% hits. AID 1721; note: potency is the fitted concentration of half-maximal effect; % is set by controls: 0 for no effect and ±100 for the full control effect
# Target sequence (Q27686 whole entry, looked up): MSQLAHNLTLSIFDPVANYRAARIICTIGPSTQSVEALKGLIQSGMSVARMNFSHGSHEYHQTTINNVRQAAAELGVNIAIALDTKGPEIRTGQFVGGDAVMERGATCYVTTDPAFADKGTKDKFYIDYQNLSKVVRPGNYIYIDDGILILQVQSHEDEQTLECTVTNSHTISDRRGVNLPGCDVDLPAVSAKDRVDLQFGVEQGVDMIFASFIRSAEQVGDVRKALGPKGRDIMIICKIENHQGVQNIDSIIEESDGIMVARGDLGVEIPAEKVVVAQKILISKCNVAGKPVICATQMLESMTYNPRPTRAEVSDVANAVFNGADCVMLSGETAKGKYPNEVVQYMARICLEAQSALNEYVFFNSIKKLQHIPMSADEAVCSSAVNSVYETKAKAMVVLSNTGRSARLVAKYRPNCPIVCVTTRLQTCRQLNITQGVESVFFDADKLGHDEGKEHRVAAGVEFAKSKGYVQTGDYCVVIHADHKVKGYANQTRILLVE
#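 qHTS format; LmPK 0.1 nM; substrates PEP 0.5 mM and ADP 0.1 mM. One-hour room-temperature incubation, then coupled luciferase luminescence; 0.5 nM enzyme wells mark activation.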
# Shiga toxin inh – blocks Shiga toxin action in Vero cells; AID 2315; inhibition, % at 38.7 µM; 290,000 compounds, 9.2% hits; Vero cells, Shiga toxin protein synthesis inhibition reporter; in the data active = inhibition mostly above about 28%, no sharp cut-off; inactive = mostly below about 43%; note: 0% is about no effect
# Pf growth 96h – inhibits malaria parasite growth, 96 h | AID 504834 | P. falciparum luciferase reporter growth, 96 h | 320,000 compounds, 6.9% hits | Potency, µM (highest dose often 28.7 µM), without a hit: at the top dose activity change, negative = inhibition, hits mostly inhibitors; note: potency is the fitted concentration of half-maximal effect; % is set by controls: 0 for no effect and ±100 for the full control effect
#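 Infected RBCs, 2% Hct / 0.05% parasitemia final; luciferase-reporter P. falciparum; cpd 96 h, 37 C, 5% CO2; luciferase detection reagent; luminescence.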
# Pf growth 48h – inhibits P. falciparum growth in the first generation, 48 h; 310,000 compounds, 5.9% hits; Potency, µM (top dose mostly 28.7 µM), for inactives: top-dose activity change, negative = inhibition, actives largely listed as inhibitors; P. falciparum luciferase growth in erythrocytes, 48 h; note: potency is the fitted concentration of half-maximal effect; % is set by controls: 0 for no effect and ±100 for the full control effect
#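 Read-out is firefly luciferase luminescence from an integrated reporter in P. falciparum, so falling signal marks reduced parasite growth. Infected erythrocytes were at 2% hematocrit and 0.1% parasitemia (final) in Albumax-supplemented RPMI 1640.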
# Starred values were filed as active, the others as inactive; ? = inconclusive; / = no result shown; + = active, no number; [ ] = dose if it differs, or a comment. Unless noted, calls come from the whole dose curve; as a rule, active = well fitted inhibition curve with a large enough effect; inconclusive = small, poorly fitted or top-dose-only effect, or another doubt; inactive = no such curve, though single readings can be large or run the other way.
SMILES,CHX counter,LmPK inhibitor,Shiga toxin inh,Pf growth 96h,Pf growth 48h
COc1cc(SC)ccc1C(=O)OCC(=O)NC1CC1,26*,2%,48,34%,18%
CCOC(=O)c1c(S(=O)(=O)N(C)C2CCCCC2)c(C)n(C)c1C,-6,-5%,4,?,-11%
CCOC(=O)C1=C(C)NC(C)=C(C(=O)OC)C1c1cccc([N+](=O)[O-])c1 (configuration not stated),-2,6%,-8,?,5.9µM*
O=C(Cc1c(F)cccc1Cl)NNC(=O)c1ccccc1Cl,/,/,/,-5%,-2%
CC(=O)Nc1ccc(S(=O)(=O)c2cc(O)ccc2O)cc1,1,-5%,-2,?,-2%
CCN1C(=O)N(CC)C2C1N(CO)C(=O)N2CO (configuration not stated),0,3%,35,16%,13%
COc1ccc(CN=C2NN=C(c3ccccc3)CS2)cc1,48*,1%[11.5 µM],101*,?,?
Cc1ccsc1C(=O)Nc1ccccc1N1CCOCC1,16,3%,-33,/,-18%
COc1ccc(-c2csc(NC(=O)COC(=O)Cc3ccccc3)n2)cc1OC,1,4%,12,54%,13%
CCOc1ccc(N=C2NC(=O)S/C2=C\c2ccc(Cl)cc2)cc1,1,-2%,13,60%,32%
CCOC(CCNC(=O)c1cn(CC(C)C)c(=O)c2c1c1ccccc1n2C)OCC,-1,-3%,13,0.52µM*,-17%
O=C(NCC(=O)N1CCN(S(=O)(=O)c2ccccc2)CC1)c1ccc(Br)o1,/,/,/,3%,3%
CC(C)Cc1cc(C(=O)NCc2cccs2)no1,40*,-5%,84*,?,113%
COc1ccccc1NC(=S)NC(=O)c1ccc(Cn2cc(Br)cn2)cc1,-1,1%,-5,-102%,?
CN(C)c1ccc(N=Nc2ccccc2C(=O)OCC(=O)N(C)C2CCCCC2)cc1,27*,-1%,29*,?,-24%
COc1cccc(CN2C(=O)c3ccccc3Sc3ccc(C(=O)NCCc4ccc(Cl)cc4)cc32)c1,1,/,-4,/,/
N=c1n(CCN2CCCCC2)c2ccccc2n1CC(=O)c1cccc([N+](=O)[O-])c1,1,-3%,-17,?,1.9µM*
O=C(c1ccc(F)cc1)C1CCN(CCn2c(=O)[nH]c3ccccc3c2=O)CC1,-6,3%,-12,11µM*,6.6µM*
O=C(Nc1ccc(CN2CCOCC2)cc1)c1ccc(Br)o1,43*,-4%,69*,196%,66%
COc1cc(OC)c(C(=O)NCC2CCCO2)cc1OC (configuration not stated),0,1%,1,-22%,-11%
Nc1c(C(=O)NCc2ccco2)sc2nc(N3CCOCC3)c3c(c12)CCCC3,-1,-11%,-2,?,9.3µM*
CNc1cc(Cl)nc(SC)n1,1,-3%,18,?,23%
O=[N+]([O-])c1cnn(-c2nc(-c3ccccc3)cc(C(F)(F)F)n2)c1,2,0%,10,2%,17%
CN(C)c1ccc(/C=N/NC(=O)c2ccccc2O)o1,20*,0%,131*,?,15%
COc1ccc(N2CC(C(=O)Nc3ccc(S(=O)(=O)Nc4nccs4)cc3)CC2=O)c(OC)c1 (configuration not stated),/,/,/,-31%,-18%
SMILES,CHX counter,LmPK inhibitor,Shiga toxin inh,Pf growth 96h,Pf growth 48h
CNc1ccccc(-c2ccc3ccccc3n2)c1=O,59*,-5%,52*,431%,278%
O=C(COc1cccc(C(F)(F)F)c1)Nc1ccccc1N1CCCCC1,/,/,/,?,10µM*
Oc1ccccc1Nc1ncnc2c1oc1ccccc12,39*,4%,46,?,?
CC1=NN(c2ccccc2)C(=O)/C1=C/c1c(O)n(-c2ccc(F)cc2)[nH]c1=O,24*,-3%,-7,-2%,0%
S=c1[nH]ncn1/N=C/c1ccccn1,-4,-11%,-15,/,-6%
CCOC(=O)N1CCC(N2C(=O)c3ccc(C(=O)Nc4cccc(OC)c4)cc3C2=O)CC1,-3,-3%,-2,-3%,12%
COc1ccccc1NS(=O)(=O)c1cc(NC(=O)c2ccc(Cl)nc2)ccc1Cl,-2,0%,25,3.3µM*,1.7µM*
COc1ccc(-c2cc(C(=O)Nc3ccc(C)c(C)c3)no2)cc1,-6,-5%,0,?,15%
COc1ccc(C(=O)OCC(=O)NC(=O)NC2CCCC2)c(OC)c1,13,6%,17,24%,12µM*
CSCC[C@H](NC(=O)C(C)(C)Oc1ccc(Cl)cc1)c1nc2ccccc2[nH]1,4,-1%,12,10µM*,?
CCOCCCNCc1ccc(Cl)cc1,4,4%,-6,37%,19%
O=S(=O)(Nc1cccc2ccccc12)c1ccc2ccccc2c1,2,/,3,/,/
CC(C)CC(=O)NC(=S)Nc1sc2c(c1C(N)=O)CCC2,16,0%,30,61%,50%
Clc1cccc(CN2CCSCC2)c1,-3,-3%,/,24%,?
COCC1CCCN(C(=O)c2cc(COc3ccc4ncccc4c3)on2)C1 (configuration not stated),5,-11%,-3,?,-19%
CNC(=S)N/N=C/c1c(C)nn(-c2ccc(F)cc2)c1Cl,11,-2%,6,?,?
N/C(Cc1ccc(Cl)c(Cl)c1)=N\OC(=O)c1cccs1,2,1%,-5,?,?
CN1CCC2(CC1)N=C(c1ccc(F)cc1)C(=S)N2C(=O)c1ccc(C(C)(C)C)cc1,-1,4%,-2,-23%,-10%
CC(=O)c1c(NCc2ccccc2)nc(=O)n(-c2ccccc2)c1C,24*,-6%,54,-21%,27%
COc1cccc(C(=O)NCC(=O)N/N=C/c2ccc3c(c2)OCO3)c1,44*,-2%,83*,?,42%
CC(C)NCC(O)(c1ccc(Cl)cc1)c1ccc(Cl)cc1,-3,-3%,2,1.5µM*,12µM*
Cc1cc(NS(=O)(=O)c2ccc(NC(=O)Cc3ccccc3)cc2)nc(C)n1,-6,0%,-5,?,1%
